Compound activity from PubChem.
CYP2C9 inh = blockers of cytochrome P450 2C9 activity – biochemical, luminescence, ADME assay, primary screen | CYP2C9 Supersomes, luciferin-H conversion | inhibition, % at 5 µM | actives 20% (n = 96,000);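 active means blocking of liver enzyme CYP2C9 beyond about 50% at 5 µM, limit read from the data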
CYP2C19 activ = human CYP2C19 activators, primary screen, biochemical, luminescence | recombinant CYP2C19, luciferin-H EGE luminescence; hits give high values; 0 = fully inhibited enzyme, 1 = untreated enzyme | activation factor at 5 µM | 96,000 tested, under 10 active | AID 1025, 2008;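 active means activation factor of at least 2 at 5 µM in the primary screen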
Target sequence (P33261 whole entry, looked up): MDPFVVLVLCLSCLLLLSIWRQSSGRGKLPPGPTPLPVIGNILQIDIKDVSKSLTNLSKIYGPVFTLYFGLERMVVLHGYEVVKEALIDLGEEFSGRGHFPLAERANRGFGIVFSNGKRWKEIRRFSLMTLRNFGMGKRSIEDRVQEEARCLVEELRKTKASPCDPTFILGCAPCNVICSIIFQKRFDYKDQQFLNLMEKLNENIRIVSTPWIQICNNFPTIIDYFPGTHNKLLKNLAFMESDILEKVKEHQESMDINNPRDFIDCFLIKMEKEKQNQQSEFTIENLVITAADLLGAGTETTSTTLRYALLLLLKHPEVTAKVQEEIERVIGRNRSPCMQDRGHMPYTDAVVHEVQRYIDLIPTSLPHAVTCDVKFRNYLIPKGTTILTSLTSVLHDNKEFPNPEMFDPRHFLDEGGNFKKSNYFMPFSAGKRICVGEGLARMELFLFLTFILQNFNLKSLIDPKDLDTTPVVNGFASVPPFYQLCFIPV
CYP2C9 act = human CYP2C9 activators, primary screen, biochemical, luminescence | Cytochrome P450 2C9 (Homo sapiens), P11712 | recombinant CYP2C9, luciferin-H conversion; hits give high values; factor 1 = untreated enzyme, 0 = blocked | activation factor at 5 µM | actives 1.4% (n = 96,000) | AID 1024, 2008;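 active means activation factor of 2 or more for CYP2C9 at a 5 µM dose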
PTK2B oligo ant = antagonists of Pyk2 self-association, primary screen, Q293 cells, FERM NanoBiT luminescence, HTS; Protein-tyrosine kinase 2-beta (Homo sapiens), Q14289; hits give low values; z-score (the deposit names both 25 µM and 10 µM); actives 0.83% (n = 99,000); AID 1347419, 2020;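 active means Z-score of -3 or lower, scaled per plate to the spread of control and sample wells; inactive means z-score above -3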;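 further: negative z-score means lost luminescence so less FERM oligomerization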
CYP2C19 inh = blockers of cytochrome P450 2C19 activity – biochemical, luminescence, ADME assay, primary screen; CYP2C19 Supersomes, luciferin-H EGE luminescence, 30 min; inhibition, % at 5 µM; P33261; actives 21% (n = 96,000);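 active means CYP2C19 inhibition above a set limit at 5 µM in the primary screen, cut at about 50% in these data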
A number is an active result. In the library only some 28% were active in any assay of this set; here they are far more common.

How did CCOc1cccc(Oc2ccc(C(F)(F)F)cn2)c1 do in these assays?
CYP2C9 inh: inactive; CYP2C19 activ: inactive; CYP2C9 act: inactive; PTK2B oligo ant: inactive; CYP2C19 inh: inactive

Results for CCCCC(c1nnnn1C1CCCC1)N1CCN(C2CCCC2)CC1 (stereo unspecified) ?
CYP2C9 inh: inactive; CYP2C19 activ: inactive; CYP2C9 act: inactive; PTK2B oligo ant: inactive; CYP2C19 inh: inactive

Results for CC(C)c1ccccc1NC(=O)c1cccnc1 ?
CYP2C9 inh: inactive; CYP2C19 activ: inactive; CYP2C9 act: inactive; PTK2B oligo ant: inactive; CYP2C19 inh: inactive

Results for O=C(N/N=C/c1ccncc1)/C(=C/c1ccccc1)NC(=O)c1ccccc1 ?
CYP2C9 inh: 78.7; CYP2C19 activ: inactive; CYP2C9 act: inactive; PTK2B oligo ant: inactive; CYP2C19 inh: 51.0

How did Cn1ncc(C#N)c1/N=C/N1CCCC1 do in these assays?
CYP2C9 inh: inactive; CYP2C19 activ: inactive; CYP2C9 act: inactive; PTK2B oligo ant: inactive; CYP2C19 inh: inactive

Results for COc1ccc(CCCC(=O)O)c(C)c1 ?
PTK2B oligo ant: inactive

What do the screens show for `Clc1ccc(Sc2oc(/C=N/n3cnnc3)cc2Br)cc1`?
CYP2C9 inh: inactive; CYP2C19 activ: inactive; CYP2C9 act: inactive; PTK2B oligo ant: inactive; CYP2C19 inh: 90.7

How did CCNC(=O)COc1ccc(S(=O)(=O)Nc2ccccc2)cc1 do in these assays?
CYP2C9 inh: 62; CYP2C19 activ: inactive; CYP2C9 act: inactive; PTK2B oligo ant: inactive; CYP2C19 inh: inactive

Results for COc1cccc(C2CC(C(F)(F)F)n3ncc(C(=O)NCc4ccco4)c3N2)c1 (stereo unspecified) ?
CYP2C9 inh: 83; CYP2C19 activ: inactive; CYP2C9 act: inactive; PTK2B oligo ant: inactive; CYP2C19 inh: 67

What do the screens show for `CCOc1ccc(C2C=C(c3ccccc3)Nc3nnnn32)cc1` (stereo unspecified)?
CYP2C9 inh: 62.5; CYP2C19 activ: inactive; CYP2C9 act: inactive; PTK2B oligo ant: inactive; CYP2C19 inh: 64.3

Results for Cc1cccc(CN2C(=O)CCSc3ccc(Cl)cc32)c1 ?
CYP2C9 inh: inactive; CYP2C19 activ: inactive; CYP2C9 act: inactive; PTK2B oligo ant: inactive; CYP2C19 inh: 67

How did Cc1ccc(-c2nnn(CC(=O)N(c3ccccc3)C(C(=O)NCC3CCCO3)c3ccc(Cl)cc3)n2)cc1 (stereo unspecified) do in these assays?
CYP2C9 inh: 87.6; CYP2C19 activ: inactive; CYP2C9 act: inactive; PTK2B oligo ant: inactive; CYP2C19 inh: 61.9

How did Clc1ccc(C(c2nnnn2C2CCCC2)N2CCN(c3nc4ccccc4s3)CC2)cc1 (stereo unspecified) do in these assays?
PTK2B oligo ant: -3.3

Results for CCOC(=O)C1CCN(c2c(NCc3ccc(C(=O)NCCC(C)C)cc3)c(=O)c2=O)CC1 ?
CYP2C9 inh: 59; CYP2C19 activ: inactive; CYP2C9 act: inactive; PTK2B oligo ant: inactive; CYP2C19 inh: inactive

What do the screens show for `CCc1ccccc1NC(=O)CSc1nc2ccccc2n1CC(=O)N(C)C`?
CYP2C9 inh: 56; CYP2C19 activ: inactive; CYP2C9 act: inactive; PTK2B oligo ant: inactive; CYP2C19 inh: 79

What do the screens show for `CSc1ccc(-c2nc3cnccn3c2Nc2ccc3c(c2)OCO3)cc1`?
CYP2C9 inh: 88; CYP2C19 activ: inactive; CYP2C9 act: inactive; PTK2B oligo ant: inactive; CYP2C19 inh: 96

How did O=C(CSc1nc2ccccc2[nH]1)N1CCCCC1 do in these assays?
CYP2C9 inh: inactive; CYP2C19 activ: inactive; CYP2C9 act: inactive; PTK2B oligo ant: inactive; CYP2C19 inh: 88

How did Cc1occc1-c1nnc(SCC(=O)Nc2ccc(F)cc2)n1Cc1ccccc1 do in these assays?
CYP2C9 inh: 72; CYP2C19 activ: inactive; CYP2C9 act: inactive; PTK2B oligo ant: inactive; CYP2C19 inh: inactive

How did COC(=O)c1c(C)[nH]c(C)c1-c1ccccc1Cl do in these assays?
CYP2C9 inh: inactive; CYP2C19 activ: inactive; CYP2C9 act: inactive; PTK2B oligo ant: inactive; CYP2C19 inh: 61

How did Nc1nc(-c2ccc(Cl)cc2Cl)cn1N do in these assays?
CYP2C9 inh: inactive; CYP2C19 activ: inactive; CYP2C9 act: inactive; PTK2B oligo ant: inactive; CYP2C19 inh: inactive

Results for Cc1cccc(NC(=O)C(NS(=O)(=O)c2ccc3c(c2)CCC(=O)N3)c2ccccc2)n1 (stereo unspecified) ?
CYP2C9 inh: inactive; CYP2C19 activ: inactive; CYP2C9 act: inactive; PTK2B oligo ant: inactive; CYP2C19 inh: inactive

How did Cc1ccc(C(=O)Nc2ccc(S(=O)(=O)N3CCc4ccccc4C3)cc2)o1 do in these assays?
CYP2C9 inh: inactive; CYP2C19 activ: inactive; CYP2C9 act: inactive; PTK2B oligo ant: inactive; CYP2C19 inh: 61

Results for COC(=O)c1[nH]c(=O)c2ccccc2c1OCc1ccccc1 ?
CYP2C9 inh: inactive; CYP2C19 activ: inactive; CYP2C9 act: inactive; PTK2B oligo ant: inactive; CYP2C19 inh: inactive

How did S=c1[nH]nc(COc2ccccc2)n1/N=C/C(Cl)=C/c1ccccc1 do in these assays?
CYP2C9 inh: inactive; CYP2C19 activ: inactive; CYP2C9 act: inactive; PTK2B oligo ant: inactive; CYP2C19 inh: inactive

How did Cc1cc(C)c(S(=O)(=O)NCCn2c(C)cc3ccccc32)c(C)c1 do in these assays?
CYP2C9 inh: 90.3; CYP2C19 activ: inactive; CYP2C9 act: inactive; CYP2C19 inh: 72.9

How did CCCC(=O)Nc1nc2ccc(OC)cc2s1 do in these assays?
CYP2C9 inh: inactive; CYP2C19 activ: inactive; CYP2C9 act: inactive; CYP2C19 inh: inactive

What do the screens show for `CCN(CC)S(=O)(=O)c1cccc(-c2nnc(SCCOc3ccccc3C)o2)c1`?
CYP2C9 inh: inactive; CYP2C19 activ: inactive; CYP2C9 act: inactive; PTK2B oligo ant: inactive; CYP2C19 inh: 90.4

What do the screens show for `O=C(CSc1nc2ccccc2[nH]1)N1CCN(c2ccccc2)CC1`?
CYP2C9 inh: inactive; CYP2C19 activ: inactive; CYP2C9 act: inactive; PTK2B oligo ant: inactive; CYP2C19 inh: inactive

Results for O=C(O)CC(c1ccc(Cl)cc1)n1cccc1 (stereo unspecified) ?
CYP2C9 inh: inactive; CYP2C19 activ: inactive; CYP2C9 act: inactive; PTK2B oligo ant: inactive; CYP2C19 inh: inactive

How did COc1ccccc1-c1cc(C(=O)Nc2cccnc2)no1 do in these assays?
CYP2C9 inh: inactive; CYP2C19 activ: inactive; CYP2C9 act: 2.1; PTK2B oligo ant: inactive; CYP2C19 inh: inactive

How did CCCCN(CCCC)S(=O)(=O)c1ccc(NC(=O)c2cccs2)cc1 do in these assays?
CYP2C9 inh: 91; CYP2C19 activ: inactive; CYP2C9 act: inactive; PTK2B oligo ant: -3.2; CYP2C19 inh: 60

Results for COc1cc2c(C(=O)NCc3ccccn3)cn(CC(C)C)c(=O)c2cc1OC ?
CYP2C9 inh: inactive; CYP2C19 activ: inactive; CYP2C9 act: inactive; CYP2C19 inh: inactive

How did CC(=O)c1ccc(NC(=O)Nc2ccccc2)cc1 do in these assays?
CYP2C9 inh: 63.1; CYP2C19 activ: inactive; CYP2C9 act: inactive; PTK2B oligo ant: inactive; CYP2C19 inh: 50.4

How did CCOC(=O)N1CCC(NC(=O)CCc2nc(-c3ccccc3F)no2)CC1 do in these assays?
CYP2C9 inh: 58.9; CYP2C19 activ: inactive; CYP2C9 act: inactive; PTK2B oligo ant: inactive; CYP2C19 inh: 59.8

What do the screens show for `Cc1cc(NC(=O)c2cc3ncc(Br)cn3n2)no1`?
CYP2C9 inh: inactive; CYP2C19 activ: inactive; CYP2C9 act: inactive; PTK2B oligo ant: inactive; CYP2C19 inh: inactive

How did O=S(=O)(NCc1cccnc1)c1ccc2c(c1)OCCO2 do in these assays?
PTK2B oligo ant: inactive

How did CN(C)CCSc1nc(N)c2c3c(sc2n1)CN(C)CC3 do in these assays?
CYP2C9 inh: inactive; CYP2C19 activ: inactive; CYP2C9 act: inactive; PTK2B oligo ant: inactive; CYP2C19 inh: inactive
